Bioassay records: PubChem, several laboratories
This is a sample that favours compounds with a hit; in the whole collection about 5.2% have one here.
esBAF inh = blocks esBAF chromatin remodeling in mouse ES cells; Bmi1-luciferase knock-in reporter, 24 h; 100% = twice the neutral-well signal; reporter increase, % at 12.5 µM; actives 2% (n = 350,000); in the data active = activation above about 40%;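 also: 0% = median of the plate's neutral control wells and 100% = double that signal; a rise in the Bmi1 reporter signal indicates esBAF inhibition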
SMARCA2 activ = activators of SMARCA2 function; AID 652017; activation, % at 9.1 µM; MG213 cells, MMTV-luciferase reporter, dexamethasone, overnight; actives 1% (n = 370,000); in the data active = activation above about 7.8%;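 also: 0% = vehicle wells and 100% = reference activator wells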
NR3A LBD binder = modulates the human NR3A ligand-binding domain. NR3A LBD differential scanning fluorimetry, Tm shift; 0% = protein alone, 100% = glycine-bound protein. Tm shift relative to glycine control, % at 25 µM. actives 2.5% (n = 340,000);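 active = melting temperature shift of at least 10% of the positive control shift, at one fixed dose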
NadD block = inhibitors of Staphylococcus aureus NadD. purified NadD enzyme, colorimetric absorbance read-out. inhibition, % at 20 µM. actives 0.78% (n = 360,000). AID 602399; in the data active = inhibition above about 26%
SKN-1 inh = blocks SKN-1 activity in C. elegans; C. elegans VP596 Pgst-4::GFP/RFP ratio, acrylamide-induced, 24 h; inhibition, % at 21.8 µM; actives 0.49% (n = 360,000);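 active = interference check ratio from 0.5 to 1.5 plus GFP to RFP signal ratio inhibition reaching or exceeding a fixed threshold, cut at about 30% in these data, passing the limit was not always enough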
Vif imaging = blocks HIV Vif function; HEK293T cells, Vif self-association by quenched fluorescence, imaging, 24 h; inhibition, % at 7.49 µM; actives 0.35% (n = 340,000); in the data active = inhibition above about 50%, passing the limit was not always enough
NadD conf = NadD (S. aureus) inhibition, single concentration confirmation; purified S. aureus NadD, colorimetric enzyme assay; shares compounds with NadD block; inhibition, % at 20 µM; actives 13% (n = 2,000); in the data active = inhibition mostly above about 42%, no sharp cut-off; inactive = mostly below about 42%
Active calls of the source: *; x = not tested or not shown.

SMILES	esBAF inh	SMARCA2 activ	NR3A LBD binder	NadD block	SKN-1 inh	Vif imaging	NadD conf
COc1cc(/C=C/c2ccc3cccc(O)c3n2)c(Br)cc1O	40*	4	x	28*	10	-3	13
CNC[C@@H]1OCCCC[C@H](C)Oc2ccc(NC(=O)c3ccncc3)cc2C(=O)N([C@@H](C)CO)C[C@H]1C	-3	x	x	x	x	x	x
N#C/C(=C\c1ccc(-c2ccc([N+](=O)[O-])cc2)o1)C(=O)Nc1nc(-c2cccs2)cs1	x	0	-1	40*	9	-10	4
CC(C)c1ccc(OCC(=O)NNC(=S)NC(=O)c2cccs2)c(Br)c1	4	-1	-2	25*	-6	17	10
COc1ccccc1Cc1c(-c2ccco2)nc2ccc(Cl)cn12	4	-1	x	30*	16	x	6
Cc1ccc2oc(=O)c3cc(C(=O)NCCCN4CCCCCC4)sc3c2c1	-2	-3	-3	37*	-1	-4	-8
Nc1cc(=O)[nH]c(SCC(=O)N2N=C(c3ccc(Cl)cc3)CC2c2ccco2)n1 (stereo unspecified)	x	1	-2	28	28	-4	x
COc1cc2c(cc1N/C=C(\C#N)c1nc(-c3ccccc3)cs1)oc1ccccc12	x	0	1	16	-9	-8	x
C/C(=N/Nc1ccnc2cc(Cl)ccc12)c1ccc(N)cc1	11	3	-2	17	18	3	x
CC(=O)c1cccc(NC(=O)CSCc2ccccc2)c1	10	1	-2	0	1	-7	x
N=c1c(S(=O)(=O)c2ccc(Cl)cc2)cc2c(=O)n3ccccc3nc2n1Cc1ccco1	0	-2	0	43*	-4	14	13
Cc1cccn2c(=O)c3cc(C(N)=S)c(=N)n(CCCOC(C)C)c3nc12	-8	0	-3	52*	9	-11	2
O=C(/C=C/c1cn(CC(O)CN2CCCCC2)c2ccccc12)c1ccccc1 (stereo unspecified)	x	0	0	7	-4	-6	x
CSc1nc(SCCO)c2sc3nc(-c4ccco4)c4c(c3c2n1)CC(C)(C)OC4	x	-1	-5	60*	8	1	21
COCCNC(=O)c1noc2c1CCc1cc(OC)ccc1-2	36	2	1	-5	4	2	x
O=C(Nc1ccc(N2CCCC2)cc1)c1ccccc1[N+](=O)[O-]	3	-1	0	27*	10	3	16
Cc1ccc(NC(=O)C2COc3ccccc3O2)cc1 (stereo unspecified)	39	4	-2	-6	2	9	x
N#Cc1ccccc1Cn1cc(/C=N/Nc2ccc([N+](=O)[O-])cn2)c2ccccc21	6	-4	1	32*	17	158*	5
COc1ccc(OC)c(CCNC(=O)c2ccc3c(=O)[nH]c4c(C(=O)NC(C)C)sc(=S)n4c3c2)c1	-4	-3	-6	33*	-7	-5	13
COc1ccc(C(=O)Nc2ccccn2)cc1	-5	-3	2	-3	-1	x	x
C[C@@H]1CCCCO[C@H](CN(C)S(C)(=O)=O)[C@@H](C)CN([C@H](C)CO)C(=O)c2cc(NC(=O)CCCN(C)C)ccc2O1	0	x	x	x	x	x	x
Cn1c(-c2c(N)n(CCCc3ccccc3)c3nc4ccccc4nc23)nc2ccccc21	1	x	7	35*	-1	-3	10
O=C(O)COc1ccc(/C=N/NC(=O)c2ccc(-c3csc(Nc4ccc(Cl)cc4)n3)cc2)cc1	11	3	5	71*	16	-11	9
CCc1ccc(S(=O)(=O)/N=C2\C=C(NS(=O)(=O)c3ccccc3)C(=O)c3ccccc32)cc1	-1	-3	2	27	-8	7	x
CO[C@@H]1CN(C)C(=O)c2ccc(NC(=O)Nc3c(C)noc3C)cc2OC[C@H](C)NC[C@H]1C	-7	x	x	x	x	x	x
SMILES	esBAF inh	SMARCA2 activ	NR3A LBD binder	NadD block	SKN-1 inh	Vif imaging	NadD conf
Cc1ccc(CNC(=O)c2ccc(N3CCC4(CC3)CC(c3ccccc3)=NO4)c(NC(=O)c3ccc(Cl)c([N+](=O)[O-])c3)c2)cc1	-3	1	-3	36*	-2	-4	-4
C[C@H](CO)N1C[C@H](C)[C@H](CN(C)S(=O)(=O)c2ccc(F)cc2)Oc2ccc(NC(=O)Nc3ccc(F)cc3)cc2C1=O	2	x	x	x	x	x	x
C[C@@H]1CN([C@@H](C)CO)C(=O)c2cccc(NS(=O)(=O)c3ccccc3)c2O[C@@H]1CN(C)Cc1ccc(C(=O)O)cc1	-2	x	x	x	x	x	x
C[C@@H]1CN([C@H](C)CO)S(=O)(=O)c2ccc(C#Cc3ccncc3)cc2O[C@H]1CN(C)C	3	x	x	x	x	x	x
NC(=O)[C@H]1CC2(CC(c3cccc(NC(=O)COc4ccc(Cl)cc4)c3)=NO2)CN1C(=O)c1ccccc1C(=O)c1ccccc1 (stereo partly specified)	-3	0	1	31*	4	2	40
Cc1cccc(NC(=O)CSc2nc3ccc(NC(=O)CSc4nnnn4-c4ccccc4)cc3s2)c1C	x	-1	x	x	x	x	x
O=C(CN1CCCCC1)Nc1nnc(-c2ccc([N+](=O)[O-])cc2)s1	-6	-4	-2	33*	-2	7	13
C[C@H]1CCCCO[C@H](CN(C)C(=O)Nc2ccc(C(F)(F)F)cc2)[C@@H](C)CN([C@@H](C)CO)C(=O)c2cc(N(C)C)ccc2O1	0	x	x	x	x	x	x
Cc1ccc(-c2cc(C(=O)N/N=C/c3ccc([N+](=O)[O-])o3)c3ccccc3n2)o1	17	3	-3	32*	7	12	8
Cc1ccc(-c2csc(NC(=O)CSc3nnc4c(n3)[nH]c3ccccc34)n2)cc1	x	-3	21*	58*	-5	-28	18
Cc1ccc(C)c(N2CCN(S(=O)(=O)c3ccc4[nH]c(=O)c(=O)[nH]c4c3)CC2)c1	-4	-2	-7	32*	4	-2	54*
CCc1ccc(NC(=O)CCn2c(=O)oc3ccccc32)cc1	-4	1	0	7	1	13	x
O=C(O)c1cccc(NC(=S)N/N=C/c2ccccc2OCc2ccc(Br)cc2)c1	x	2	-5	45*	3	-1	64*
C[C@H]1CN([C@@H](C)CO)S(=O)(=O)c2ccc(C3=CCCC3)cc2O[C@H]1CN(C)C(=O)C1CCOCC1	6	x	x	x	x	x	x
